PrP UTR inh = inhibition of PrP 5' UTR reporter expression | cell-based PrP 5' UTR mRNA reporter, plate reader | inhibition, % (concentration not given with the values) | actives 0.35% (n = 340,000); in the data active = inhibition above about 52%; also: 0 = median of the neutral control wells
3CLpro inhibitor = SARS-CoV 3CLpro protease inhibition; P0C6X7; recombinant SARS-CoV 3CLpro, quenched FRET peptide cleavage; inhibition, % at 6 µM; actives 0.14% (n = 290,000); in the data active = inhibition above about 12%
CCHFV vOTU inh = CCHFV vOTU protease inhibition; inhibition, % at 11.5 µM; Pep-AMC fluorescence; actives 0.55% (n = 370,000); in the data active = inhibition above about 30%; also: 0% = vehicle wells with enzyme and 100% = no enzyme wells
PrPC TRFRET = reduces human prion protein on the cell surface; inhibition, % at 13.8 µM; actives 0.43% (n = 370,000); P04156; cell surface PrPC, TR-FRET read-out; in the data active = inhibition above about 24%; also: 0% = median of the test wells and 100% = reference compound wells
PrPC confirm = cell surface PrPC inhibition, TR-FRET confirmation. AID 743200. shares compounds with PrPC TRFRET. cell surface PrPC level. actives 65% (n = 1,500). inhibition, % at 13.8 µM; in the data active = inhibition above about 25%
LD9 cytotox = counter-screen for PrPc inhibitors: cytotoxicity in LD9 cells; shares compounds with PrPC TRFRET; luminescence viability; actives 29% (n = 1,500); inhibition, % at 13.8 µM; in the data active = inhibition above about 9.5%
Active calls of the source: *; / = no result given. Hits are enriched below; roughly 1.3% of the tested compounds scored in any of these assays.

SMILES	PrP UTR inh	3CLpro inhibitor	CCHFV vOTU inh	PrPC TRFRET	PrPC confirm	LD9 cytotox
Cc1cc(Br)cn2c(Cc3cccc(Cl)c3)c(-c3ccco3)nc12	/	/	4.2	37.5*	56.2*	-1.0
CCc1ccc(NC(=O)CSc2nc3ccsc3c(=O)n2CCC(=O)O)cc1	-11.4	5.8	12.8	-1.0	/	/
CCCOP(=O)(OCCC)c1nc(-c2ccccc2)oc1NCc1ccccc1	-7.9	3.1	10.2	27.7*	14.1	-6.1
COc1cc(NC(=O)c2cccc3c(-c4cccnc4)coc23)cc(OC)c1OC	/	/	-4.3	30.4*	25.0*	42.6*
COc1cc(NC(=S)NC(C)(C)C)c(OC)cc1Cl	-25.0	0.6	1.8	24.6*	6.1	-2.8
CC(=O)Nc1ccc(-c2ccnc(-c3ccc(NC(C)=O)cc3)n2)cc1	-16.7	-2.9	15.8	58.1*	56.5*	-4.7
CC(=O)Nc1ccc(-c2nn[nH]n2)cc1	-2.0	-3.9	-8.7	2.0	/	/
COc1ccc(C(C#N)=C2C=C(Cl)C(=NO)C=C2Cl)cc1	/	/	-8.7	5.6	/	/
O=c1[nH]c(=O)n(Cc2ccco2)c2c1C(C(F)(F)F)(C(F)(F)F)N=C(CCc1ccccc1)N2	/	2.9	7.3	56.5*	72.1*	1.7
CSCCC(Nc1ncnc2ccc(Br)cc12)C(=O)O (stereo unspecified)	-32.1	1.1	-6.2	41.7*	104.2*	-1.3
O=C(COc1ccc(S(=O)(=O)N2CCOCC2)cc1Cl)NCc1ccccn1	-7.4	-6.1	-8.3	4.2	/	/
COC(=O)c1cccc(Nc2c3c(nc4ccccc24)CCC3)c1	-28.1	0.6	2.8	29.4*	30.2*	11.9*
CCOC(=O)C1CCCN(C(=O)c2ccc(OCC)cc2)C1 (stereo unspecified)	-25.5	-1.9	-6.5	6.9	/	/
CC(=O)O[C@H]1CC[C@@]2(C)C(CCC3C2CC[C@]2(C)OC(=O)CCC32)C1 (stereo partly specified)	-31.5	-1.6	5.0	6.7	/	/
CCOc1ccccc1C1CC(=O)Nc2cc3c(cc21)OCO3 (stereo unspecified)	22.1	0.9	1.7	20.7	/	/
Oc1ccccc1N1CCN(c2nnnn2-c2ccccc2)CC1	-20.0	1.6	-10.5	-2.7	/	/
Cc1[nH]c(=O)c(C#N)c(C)c1CSc1ncccn1	1.0	/	3.4	28.6*	24.8*	-3.0
CCC/C(=N\NC(=O)CNC(=O)c1ccc(Cl)cc1)c1ccccc1	-33.1	1.9	2.3	-2.6	/	/
Cc1[nH]c(C(=O)N/N=C/c2ccc(C(=O)O)cc2)c(C)c1C(=O)N/N=C/c1ccc(C(=O)O)cc1	-5.4	0.4	16.9	-3.4	/	/
Cn1c(=O)c2cc(NC(=O)NCc3ccccc3)ccc2n1Cc1cccc(C(F)(F)F)c1	/	/	-118.8	25.3*	14.8	-3.1
CCc1c(C)nc2c(Br)cccc2c1SCCC#N	-5.4	-1.8	11.3	64.0*	89.6*	-4.6
CC(=O)c1ccc(NC(=O)C2CCCN(C(=O)c3ccc(Cl)cc3)C2)cc1 (stereo unspecified)	-20.6	0.8	-5.6	-6.3	/	/
CC(NC(=O)CSc1ccc(S(=O)(=O)N2CCOCC2)cn1)c1ccc(Cl)cc1Cl (stereo unspecified)	-15.9	/	8.9	26.7*	4.7	2.6
CNC(=O)c1nnsc1S(=O)c1ccc(Cl)cc1 (stereo unspecified)	-8.2	5.2	1.9	10.0	/	/
O=C(NCC(c1ccco1)N1CCCC1)c1ccc(S(=O)(=O)Nc2ccc(F)cc2)cc1 (stereo unspecified)	-2.8	/	14.7	-0.3	/	/
SMILES	PrP UTR inh	3CLpro inhibitor	CCHFV vOTU inh	PrPC TRFRET	PrPC confirm	LD9 cytotox
CN(C(=O)COC(=O)c1cnc(Cl)c(Cl)c1)C1CCS(=O)(=O)C1 (stereo unspecified)	-38.0	-3.3	3.5	6.1	/	/
COc1ccc(OC(F)(F)F)cc1CC1(C)C(=O)Nc2ccc(S(=O)(=O)NC3CCCCC3)cc21 (stereo unspecified)	/	/	15.9	35.8*	28.7*	-1.1
CCn1c(Cl)c(C=O)s/c1=N\S(=O)(=O)c1ccccc1	-16.8	-3.8	9.0	53.1*	102.0*	94.4*
Brc1ccc(-n2c(SCc3nc4ccccc4[nH]3)nnc2-c2ccncc2)cc1	-41.9	3.2	5.1	5.4	/	/
CO[C@H]([C@H](C)/C=C/N(C)C=O)[C@@H](C)C(=O)CC[C@H](C)[C@H](O)[C@H](C)[C@H]1OC(=O)/C=C/C(C)=C/[C@H](O)[C@H](OC)C[C@@H]2C=CC[C@@H](C[C@H](OC)[C@@H](CO)[C@@H](OC)C[C@@H](OC)[C@@H]1C)O2	/	/	/	37.5*	31.8*	23.4*
COc1ccc(-c2coc3c(C(=O)Nc4cc(OC)c(OC)c(OC)c4)cccc23)c(C)c1	/	/	3.7	8.4	/	/
C=CC[C@H](CC(=O)NCCO)C(=O)N[C@H](COC(=O)[C@@H](CC=C)Cc1ccc(F)cc1)c1ccccc1	-3.3	/	10.4	-0.1	/	/
CC(C)Oc1ccc(CNC(=O)c2ccc3c(c2)N(C)CCS3)cc1	-21.1	0.9	-59.4	25.4*	44.1*	-4.3
Cc1cccc2sc(NC(=O)c3cc(S(=O)(=O)N(C)C)ccc3N3CCCC3)nc12	-9.5	-3.1	-0.1	49.5*	31.0*	-9.8
C[C@@H]1COC(=O)[C@H](Cc2ccc(F)cc2)C/C=C\C[C@@H](CC(=O)NCCO)C(=O)N1	-21.4	/	6.1	44.4*	6.8	-3.1
CC(=O)CCC1C2C(O)C(C(C)C)C(OC(=O)/C=C/c3ccccc3)CC12C (stereo unspecified)	-44.2	/	-0.4	4.7	/	/
O=C(COC(=O)c1ccco1)NC12CC3CC(CC(C3)C1)C2	-29.6	/	-2.2	-6.9	/	/
O=Cc1ccc(OCc2cccc(C(F)(F)F)c2)cc1O	-11.0	1.6	10.4	-7.9	/	/
COc1ccc(NC(=O)C2CCN(C(=O)NCc3ccccc3)CC2)cc1	-6.4	0.7	-10.4	-5.0	/	/
O=S(=O)(Nc1ccncc1)c1cc(Cl)c(Cl)cc1Cl	-11.5	5.2	-3.2	43.4*	8.4	-4.1
Cc1cc(NC(=O)CSc2nnc(Cc3ccccc3)o2)no1	-14.5	5.6	2.8	-0.9	/	/
Cc1ccc2c(c1)S/C(=C/c1ccc[n+](C)c1)N2CCO	-4.5	-0.7	12.9	-18.0	/	/
CC(=O)N1CCC(C(=O)NC2CCCc3c2cnn3-c2cc(F)cc(F)c2)CC1 (stereo unspecified)	14.4	-3.6	-5.1	84.8*	0.0	-6.2
O=C(OCCC12CC3CC(CC(C3)C1)C2)c1ccc(NCc2cc(O)ccc2O)cc1	-2.2	/	10.3	28.1*	45.4*	72.2*
CSc1nc(=O)n(CCC#N)nc1SC	/	/	-0.2	-2.2	/	/
Fc1ccccc1COc1ccc(Br)cc1CNCc1ccncc1	-8.7	3.5	4.9	24.8*	22.6	16.9*
CC(c1nnnn1C(C)(C)C)N(Cc1cccnc1)Cc1ccccc1Cl (stereo unspecified)	-22.4	2.6	17.8	9.2	/	/
O=C(NCc1ccccc1)c1cccc(COc2ccc3c(c2)CCC3)c1	3.1	1.9	9.9	-2.5	/	/
O=C(NCc1ccncc1)C(=O)Nc1nc(C23CC4CC(CC(C4)C2)C3)cs1	-16.5	5.5	-6.0	35.4*	36.0*	2.0
Cn1c(N2CCC(C(N)=O)CC2)nc2c1c(=O)n(Cc1ccc(Br)cc1)c(=O)n2C	-1.0	1.0	-0.8	25.9*	28.8*	1.9
O=C(C[n+]1ccccc1)N/N=C/c1ccccc1F	-24.0	-1.0	0.0	-2.6	/	/
Cc1cc(=O)oc2cc(OC(=O)CCN3C(=O)c4ccccc4C3=O)ccc12	-16.1	1.2	-252.4	2.6	/	/
CCCCc1c(C)nc2ccc(C(=O)OCC)cc2c1Cl	-3.9	2.1	1.5	0.5	/	/
O=C(Nc1c(F)cc(F)cc1Br)c1cc(-c2ccccc2)on1	-37.5	1.3	1.4	0.9	/	/
COc1cc(C(=O)NNC(=O)c2cc(-c3ccccc3)n[nH]2)cc(OC)c1C	10.0	/	16.1	25.9*	9.3	-3.7
